Data published in PubChem BioAssay (Tox21).
Results filed as inconclusive are left out. Activity calls are given as the source filed them. Unless noted, the call rests on the fitted dose curve; in most records, active means well fitted curve in the direction sought with a large enough effect in the repeat runs; inconclusive means weak or mixed curves; inactive means no such curve, though single readings can be large; an effect the other way counts as inactive or inconclusive.

Experiments:
[1] = target: Retinoic acid receptor RXR-alpha (Homo sapiens) (UniProt P19793); experiment: qHTS assay to identify small molecule agonists of the RXR signaling pathway (AID 1159527; calls by dose curve; further: nearly all actives have a fitted effect of over 35% in size; further: potency means the concentration at half of the fitted maximal effect; on activation: on the % scale 0 is the no-effect control and ±100 the full control effect); conditions: HEK293T RXRa-UAS-bla, beta-lactamase ratio, 16 h; series mostly up to 76.8 µM
Method in brief: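 Agonist mode; 9-cis retinoic acid positive control. HEK 293T UAS-bla reporter cells, 2% charcoal-stripped FBS, 16 hr compound exposure at 37 C/5% CO2. LiveBLAzer B/G FRET substrate 2 hr RT; ex 405, em 460/530 nm.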

[2] = qHTS assay to identify small molecule antagonists of the retinoid acid receptor (RAR) signaling pathway - cell viability counter screen (AID 1159551); conditions: C3RL4 cells viability, ATP luminescence (CellTiter-Glo), 6 h; series mostly up to 92.4 µM; further: on the % scale 0 is the no-effect control and ±100 the full control effect; nearly all actives have a fitted effect of over 35% in size
Method in brief: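 Viability of C3RL4 cells is quantified from ATP by luminescence after 6 h treatment at 37 C with compounds and 1 uM retinol.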

[3] = qHTS assay to identify small molecule agonists of the retinoic acid receptor (RAR) signaling pathway (AID 1159553); conditions: C3RL4 RARE luciferase reporter, agonist, 6 h; series mostly up to 73.3 µM; further: potency means the concentration at half of the fitted maximal effect
Method in brief: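 Compounds dissolved in DMSO were pinned onto C3RL4 cells seeded the previous day, and plates were held 6 hr at 37 C. RARE-driven luciferase output was then read by luminescence.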

[4] = qHTS assay to identify small molecule antagonists of the estrogen related receptor (ERR) signaling pathway from Tox21 library - cell viability counter screen (AID 1224834); conditions: ERR reporter cells viability, CellTiter-Fluor, 17.5 h; series mostly up to 92.4 µM; further: nearly all actives have a fitted effect of over 30% in size; further: potency means the concentration at half of the fitted maximal effect
Method in brief: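 In this quantitative HTS format, ERR cells receive compounds in DMSO and are incubated for 17.5 h at 37 C. Live-cell protease activity is then detected with CellTiter-Fluor.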

[5] = target: Luciferin 4-monooxygenase (Photinus pyralis) (UniProt P08659); experiment: qHTS assay to identify small molecule inhibitors of firefly luciferase (AID 1224835); further: nearly all actives have a fitted effect of over 25% in size; further: potency means the concentration at half of the fitted maximal effect; conditions: purified P. pyralis luciferase, luminescence inhibition; series mostly up to 115 µM
Method in brief: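 Biochemical qHTS: compounds run as interplate titrations against purified firefly enzyme, with D-luciferin and ATP each at its KM concentration. Light output recorded by CCD imaging.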

[6] = target: Nuclear receptor subfamily 1 group I member 3 (Homo sapiens) (UniProt Q14994); experiment: qHTS assay to identify small molecule antagonists of the constitutive androstane receptor (CAR) signaling pathway (AID 1224838); conditions: HepG2-CYP2B6-hCAR luciferase, CITCO-stimulated, 24 h; series mostly up to 92.4 µM; further: nearly all actives have a fitted effect of over 40% in size; further: potency means the concentration at half of the fitted maximal effect
Method in brief: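 CITCO-stimulated (50 nM final) HepG2 cells stably transfected with hCAR and CYP2B6-2.2kb luciferase were exposed to compounds at 15 concentrations for 24 h at 37 C/5% CO2. A luciferase reagent was added and luminescence recorded after 30 min.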

[7] = target: Nuclear receptor subfamily 1 group I member 3 (Homo sapiens) (UniProt Q14994); experiment: qHTS assay to identify small molecule agonists of the constitutive androstane receptor (CAR) signaling pathway (AID 1224839); conditions: HepG2 hCAR CYP2B6-luciferase, agonist mode, 24 h; series mostly up to 92.4 µM;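 further: HepG2 cells stably carrying human CAR and a CYP2B6 luciferase reporter; on the % scale 0 is the no-effect control and ±100 the full control effect; nearly all actives have a fitted effect of over 15% in size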
Method in brief: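 Luminescence read-out (ONE-Glo, 30 min, room temperature) from double-stable HepG2-CYP2B6-hCAR cells exposed 24 h to 15-point compound series in presence of 0.75 uM PK11195 final.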

[8] = qHTS assay to identify small molecule antagonists of the estrogen related receptor signaling pathway with the pleiotropic PPARgamma coactivator (PGC) from Tox21 10K library - cell viability counter screen (AID 1224840; active means well fitted cell-killing curve with a large enough effect in the repeat runs, not every such curve was filed as active; further: nearly all actives have a fitted effect of over 40% in size; further: potency means the concentration at half of the fitted maximal effect); conditions: PGC/ERR reporter cells viability, CellTiter-Fluor, 17.5 h; series mostly up to 92.4 µM
Method in brief: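 Viability counter screen, PGC/ERR cells: 17.5 h compound exposure at 37 C, CellTiter-Fluor fluorescence endpoint.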

[9] = qHTS assay to identify small molecule antagonists of the estrogen related receptor signaling pathway with the pleiotropic PPARgamma coactivator (PGC) from Tox21 10K library (AID 1224841; call rule not given here; further: on the % scale 0 is the no-effect control and ±100 the full control effect; actives are mostly falling curves and most rising ones were filed inactive; nearly all actives have a fitted effect of over 50% in size); conditions: PGC/ERR reporter cell line, ONE-Glo luciferase, 18 h; series mostly up to 92.4 µM
Method in brief: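 In the PGC/ERR line, DMSO solutions of test chemicals are pin-delivered to 2,000 cells/well six hours after dispensing. Following eighteen hours' incubation, One-Glo reagent is added and luminescence recorded.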

[10] = qHTS assay to identify small molecule agonists of the estrogen related receptor signaling pathway with the pleiotropic PPARgamma coactivator (PGC) from Tox21 10K library (AID 1224842); conditions: PGC/ERR reporter cell line, luciferase ONE-Glo, 18 h; series mostly up to 92.4 µM; further: nearly all actives have a fitted effect of over 15% in size; further: potency means the concentration at half of the fitted maximal effect
Method in brief: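 PGC/ERR reporter cell line, 2,000 cells per well, incubated 6 h at 37 C before 23 nL compound in DMSO was added. After 18 h at 37 C, One-Glo luminescence read following 30 min at room temperature.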

[11] = qHTS assay to identify small molecule antagonists of the retinoic acid receptor (RAR) signaling pathway (AID 1159552; further: nearly all actives have a fitted effect of over 50% in size; further: potency means the concentration at half of the fitted maximal effect); conditions: C3RL4 RARE luciferase reporter, retinol-stimulated, 6 h; series mostly up to 92.4 µM
Method in brief: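 Luminescence from a RARE luciferase reporter in C3RL4 cells served as read-out. Cells received compounds together with 1 uM final retinol and incubated 6 hr at 37 C before detection reagent was added for 30 min at room temperature.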

[12] = qHTS assay to identify small molecule agonists of the constitutive androstane receptor (CAR) signaling pathway - cell viability counter screen (AID 1224836); conditions: HepG2-CYP2B6-hCAR viability, CellTiter-Fluor, 23 h, PK11195 added to every well; series mostly up to 92.4 µM; further: nearly all actives have a fitted effect of over 45% in size; further: potency means the concentration at half of the fitted maximal effect
Method in brief: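 Viability read-out: CellTiter-Fluor fluorescence after 23 h compound exposure at 37 C/5% CO2 in double-stable HepG2-CYP2B6-hCAR cells, with PK11195 present at 0.75 uM final; compounds tested in 15-point titration.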

[13] = qHTS assay to identify small molecule antagonists of the constitutive androstane receptor (CAR) signaling pathway - cell viability counter screen (AID 1224837); conditions: HepG2-CYP2B6-hCAR viability, CellTiter-Fluor, 23 h, co-treated with 50 nM CITCO; series mostly up to 92.4 µM; further: on the % scale 0 is the no-effect control and ±100 the full control effect; nearly all actives have a fitted effect of over 45% in size
Method in brief: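 In quantitative HTS format, compounds at 15 concentrations were applied to HepG2 cells double-transfected with hCAR and CYP2B6-2.2kb under 50 nM CITCO stimulation; live-cell protease activity was read after 23 hr via CellTiter-Fluor.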

[14] = qHTS assay to identify small molecule agonists of the RXR signaling pathway - cell viability counter screen (AID 1159529); conditions: RXR-alpha-bla HEK293T viability, CellTiter-Glo, 16 h; series mostly up to 76.8 µM; further: on the % scale 0 is the no-effect control and ±100 the full control effect; nearly all actives have a fitted effect of over 50% in size
Method in brief: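 Luminescence from CellTiter-Glo (30 min, RT) measured viability in the same wells as the beta-lactamase reporter readout. Cells: GeneBLAzer RXR-alpha HEK 293T, 2% charcoal-stripped FBS. Compound exposure 16 hr, 37 C.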

[15] = qHTS assay to identify small molecule antagonists of the estrogen related receptor (ERR) signaling pathway - cell viability counter screen (AID 1224818); conditions: ERR reporter cell line viability counter screen; series mostly up to 46.1 µM; further: on the % scale 0 is the no-effect control and ±100 the full control effect
Method in brief: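 Cytotoxicity check run alongside the ERR antagonist screen: cells exposed to test compounds 17.5 h at 37 C, viability taken as CellTiter-Fluor fluorescence intensity.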

[16] = qHTS assay to identify small molecule antagonists of the estrogen related receptor (ERR) signaling pathway (AID 1224819; further: on the % scale 0 is the no-effect control and ±100 the full control effect; nearly all actives have a fitted effect of over 50% in size); conditions: ERR reporter cell line, luciferase inhibition; series mostly up to 46.1 µM
Method in brief: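 ERR reporter cells were plated at 2,000 cells/well and left 6 h at 37 C/5% CO2 before pin-tool transfer of compounds in DMSO. After 18 h at 37 C, One-Glo was added and luminescence was read 30 min later at room temperature.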

[17] = qHTS assay to identify small molecule agonists of the estrogen related receptor (ERR) signaling pathway (AID 1224820); conditions: ERR reporter cell line, luciferase agonist mode; series mostly up to 46.1 µM; further: on the % scale 0 is the no-effect control and ±100 the full control effect
Method in brief: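 After 6 h plating (2,000 cells/well) and 18 h compound treatment at 37 C, ERR cells were lysed with One-Glo and luminescence read after 30 min at room temperature.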

[18] = tested on: estrogen-related receptor alpha (ERRalpha) with PGC-1alpha coactivator, human; experiment: qHTS assay to identify small molecule antagonists of the estrogen related receptor signaling pathway with the pleiotropic PPARgamma coactivator (PGC) (AID 1224821; calls by dose curve); conditions: ERR/PGC reporter cell line, luciferase, antagonist mode; series mostly up to 46.1 µM
Method in brief: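 Luminescence from One-Glo luciferase reagent (30 min, room temperature) measured after 18 h compound treatment at 37 °C. Cells carry the PGC/ERR reporter and were seeded 6 h prior to dosing.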

[19] = qHTS assay to identify small molecule antagonists of the estrogen related receptor signaling pathway with the pleiotropic PPARgamma coactivator (PGC) cell viability counter screen (AID 1224822; further: on the % scale 0 is the no-effect control and ±100 the full control effect); conditions: ERR/PGC reporter cell line viability counter screen; series mostly up to 46.1 µM
Method in brief: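 Viable cell signal (CellTiter-Fluor, 30 min, 37 C/5% CO2) was measured in PGC/ERR cells after a 17.5 h compound incubation.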

[20] = qHTS assay to identify small molecule agonists of the estrogen related receptor signaling pathway with the pleiotropic PPARgamma coactivator (PGC) (AID 1224823); conditions: ERR/PGC reporter cell line, luciferase agonist mode; series mostly up to 46.1 µM; further: potency means the concentration at half of the fitted maximal effect
Method in brief: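 Luminescence from One-Glo reagent (30 min, room temperature) was read after 18 h compound treatment at 37 C of PGC/ERR cells plated 6 h beforehand; compounds delivered in DMSO by pin tool.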

Sequence of Retinoic acid receptor RXR-alpha (Homo sapiens) (P19793 whole entry, looked up): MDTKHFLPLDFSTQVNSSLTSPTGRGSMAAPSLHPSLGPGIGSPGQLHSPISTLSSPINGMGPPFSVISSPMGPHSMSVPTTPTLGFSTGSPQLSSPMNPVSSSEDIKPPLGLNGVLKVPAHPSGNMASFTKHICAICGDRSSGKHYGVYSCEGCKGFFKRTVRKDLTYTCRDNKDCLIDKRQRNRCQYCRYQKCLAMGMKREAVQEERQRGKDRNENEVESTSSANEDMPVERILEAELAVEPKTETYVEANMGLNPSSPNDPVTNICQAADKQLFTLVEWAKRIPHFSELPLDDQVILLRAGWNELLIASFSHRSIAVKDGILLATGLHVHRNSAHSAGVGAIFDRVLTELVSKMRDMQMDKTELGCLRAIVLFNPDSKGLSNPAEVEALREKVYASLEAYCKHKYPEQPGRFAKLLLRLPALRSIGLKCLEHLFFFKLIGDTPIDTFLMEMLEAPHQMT
Sequence of Luciferin 4-monooxygenase (Photinus pyralis) (P08659 whole entry, looked up): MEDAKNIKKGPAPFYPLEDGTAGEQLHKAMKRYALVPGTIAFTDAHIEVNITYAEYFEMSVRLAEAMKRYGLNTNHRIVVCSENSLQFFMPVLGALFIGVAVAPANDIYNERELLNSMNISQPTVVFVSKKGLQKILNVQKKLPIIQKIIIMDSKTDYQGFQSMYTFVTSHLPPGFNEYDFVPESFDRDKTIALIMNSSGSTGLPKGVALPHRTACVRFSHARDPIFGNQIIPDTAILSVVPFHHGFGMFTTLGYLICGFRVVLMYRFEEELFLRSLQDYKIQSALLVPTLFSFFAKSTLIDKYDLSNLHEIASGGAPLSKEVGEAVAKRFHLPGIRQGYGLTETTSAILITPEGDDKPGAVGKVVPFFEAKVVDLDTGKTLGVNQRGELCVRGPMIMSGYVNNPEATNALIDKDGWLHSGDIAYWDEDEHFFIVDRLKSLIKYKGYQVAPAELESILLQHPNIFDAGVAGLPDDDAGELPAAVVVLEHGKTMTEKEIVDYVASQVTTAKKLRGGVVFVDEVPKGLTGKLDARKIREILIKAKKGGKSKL
Sequence of Nuclear receptor subfamily 1 group I member 3 (Homo sapiens) (Q14994 whole entry, looked up): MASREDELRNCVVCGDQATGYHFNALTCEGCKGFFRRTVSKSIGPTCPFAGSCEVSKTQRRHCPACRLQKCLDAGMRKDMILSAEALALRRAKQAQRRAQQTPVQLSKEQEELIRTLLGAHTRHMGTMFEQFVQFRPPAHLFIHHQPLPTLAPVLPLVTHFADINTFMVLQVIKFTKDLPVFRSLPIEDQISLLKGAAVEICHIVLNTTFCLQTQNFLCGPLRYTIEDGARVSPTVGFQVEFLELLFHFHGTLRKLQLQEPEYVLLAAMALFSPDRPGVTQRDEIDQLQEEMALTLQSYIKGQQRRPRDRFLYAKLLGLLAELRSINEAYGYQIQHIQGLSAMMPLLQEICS

COc1cc2c(N3CCN(C(=O)Nc4ccc(OC(C)C)cc4)CC3)ncnc2cc1OCCCN1CCCCC1
active: Potency [4] 29.8 µM | Potency [6] 15 µM | Potency [8] 29.8 µM | Potency [10] 33.5 µM
inactive: Potency [1] | Potency [2] | Potency [3] | Potency [5] | Potency [7] | Potency [9]

CCCCC/C(=C\c1ccccc1)CO
inactive: Potency [1] | Potency [2] | Potency [11] | Potency [3] | Potency [4] | Potency [5] | Potency [12] | Potency [13] | Potency [6] | Potency [8]

COC(=O)Nc1nc2ccc(C(=O)c3cccs3)cc2[nH]1
inactive: Potency [14] | Potency [2] | Potency [11] | Potency [3] | outcome [15] | Potency [16] | outcome [17] | Potency [18] | outcome [19] | Potency [9]
active: Potency [20] 1.96 µM | Potency [5] 15.5 µM | Potency [12] 11.9 µM

CC1(C)C(=O)N(Br)C(=O)N1Cl
inactive: Potency [1] | Potency [2] | Potency [11] | Potency [3] | Potency [4] | Potency [5] | Potency [12] | Potency [13] | Potency [6] | Potency [7] | Potency [8] | Potency [9] | Potency [10]

CCCCCCCC/C=C\CCCCCCCC(=O)OC
inactive: Potency [1] | Potency [2] | Potency [4] | Potency [5] | Potency [12] | Potency [13] | Potency [6] | Potency [7] | Potency [8]

O=C1OCCN1/N=C/c1ccc([N+](=O)[O-])o1
inactive: Potency [1] | Potency [2] | Potency [3] | Potency [4] | Potency [5] | Potency [12] | Potency [6] | Potency [7] | Potency [8]

O=C(CS)OCCOC(=O)CS
active: Potency [11] 27.3 µM
inactive: Potency [1] | Potency [2] | Potency [3] | Potency [4] | Potency [12] | Potency [13] | Potency [6] | Potency [7] | Potency [8] | Potency [9]

CN1CCN(c2c(F)cc3c(=O)c(C(=O)O)cn4c3c2OCN4C)CC1
inactive: activation [1] 9.65% [at 15.8 µM] | activity change, negative = cytotoxicity [2] -0.366% [at 19 µM] | viability change, negative = cytotoxic [4] 6.99% [at 19 µM] | activity change, negative = inhibition [5] 2.58% [at 23.6 µM] | viability change, negative = cytotoxic [12] 0.256% [at 19 µM] | activity change, negative = cytotoxicity [13] -2.88% [at 19 µM] | activation [7] -1.52% [at 19 µM] | viability change, negative = cytotoxic [8] 9.28% [at 19 µM]

C=CC(C)(O)CCCC(C)CCCC(C)CCCC(C)C (configuration not stated)
active: Potency [1] 6.13 µM
inactive: Potency [11] | Potency [3] | Potency [4] | Potency [5] | Potency [12] | Potency [13] | Potency [6] | Potency [7] | Potency [8] | Potency [9]

CC(N)CN (configuration not stated)
inactive: Potency [1] | Potency [2] | Potency [4] | Potency [5] | Potency [12] | Potency [13]

O=C(/C=C/c1ccccc1)OCCCc1ccccc1
active: Potency [3] 61.1 µM | Potency [5] 17.8 µM
inactive: Potency [1] | Potency [11] | Potency [4] | Potency [13] | Potency [7] | Potency [8] | Potency [9]

CC(C)C(OC(=O)c1ccccc1)C(C)(C)COC(=O)c1ccccc1 (configuration not stated)
inactive: Potency [1] | Potency [2] | Potency [11] | Potency [4] | Potency [5] | Potency [12] | Potency [13] | Potency [8]

CCCOCCOCCO
inactive: Potency [1] | Potency [2] | Potency [11] | Potency [3] | Potency [4] | Potency [12] | Potency [13] | Potency [6] | Potency [7] | Potency [8]

O=C(CCCCCCC(=O)Nc1ccccc1)NO
active: Potency [6] 3.76 µM
inactive: Potency [1] | Potency [2] | Potency [5] | Potency [7]

CCOc1cc(N)c(Cl)cc1C(=O)NCC1CN(Cc2ccc(F)cc2)CCO1 (configuration not stated)
inactive: Potency [1] | Potency [2] | Potency [11] | Potency [3] | Potency [12] | Potency [13] | Potency [8]

C/C=C(\C)C(=O)OCCC(C)CCC=C(C)C (configuration not stated)
inactive: Potency [1] | Potency [2] | Potency [4] | Potency [5] | Potency [12] | Potency [13] | Potency [8]

CCc1cccc(N(C)C(N)=Nc2cccc3ccccc23)c1
inactive: Potency [1] | Potency [2] | Potency [3] | outcome [15] | outcome [19] | Potency [4] | Potency [12] | Potency [13] | Potency [6] | Potency [7] | Potency [8]
